# Laboratory results as given in the supplement of paper PMC11732987, “Enantioselective OTUD7B fragment discovery through chemoproteomics screening and high-throughput optimisation” (Communications Chemistry, 2025).
# A number with no mark means an inactive call.
# Columns and labels:
# Assay in all cases: log2 ratio of Biotin-Ahx-Ub-VS probe labelling (fragment/DMSO); higher = less target engagement (more negative = stronger competition), active = hit call of the paper (q ≤ 0.05, log2 ratio ≤ -1)
# Conditions in all cases: compound concentration: 200 uM; treatment time: 3 h
# ALG13 = molecular target: T1, ALG13 (UniProt Q9NP73)
# T1 sequence (whole entry): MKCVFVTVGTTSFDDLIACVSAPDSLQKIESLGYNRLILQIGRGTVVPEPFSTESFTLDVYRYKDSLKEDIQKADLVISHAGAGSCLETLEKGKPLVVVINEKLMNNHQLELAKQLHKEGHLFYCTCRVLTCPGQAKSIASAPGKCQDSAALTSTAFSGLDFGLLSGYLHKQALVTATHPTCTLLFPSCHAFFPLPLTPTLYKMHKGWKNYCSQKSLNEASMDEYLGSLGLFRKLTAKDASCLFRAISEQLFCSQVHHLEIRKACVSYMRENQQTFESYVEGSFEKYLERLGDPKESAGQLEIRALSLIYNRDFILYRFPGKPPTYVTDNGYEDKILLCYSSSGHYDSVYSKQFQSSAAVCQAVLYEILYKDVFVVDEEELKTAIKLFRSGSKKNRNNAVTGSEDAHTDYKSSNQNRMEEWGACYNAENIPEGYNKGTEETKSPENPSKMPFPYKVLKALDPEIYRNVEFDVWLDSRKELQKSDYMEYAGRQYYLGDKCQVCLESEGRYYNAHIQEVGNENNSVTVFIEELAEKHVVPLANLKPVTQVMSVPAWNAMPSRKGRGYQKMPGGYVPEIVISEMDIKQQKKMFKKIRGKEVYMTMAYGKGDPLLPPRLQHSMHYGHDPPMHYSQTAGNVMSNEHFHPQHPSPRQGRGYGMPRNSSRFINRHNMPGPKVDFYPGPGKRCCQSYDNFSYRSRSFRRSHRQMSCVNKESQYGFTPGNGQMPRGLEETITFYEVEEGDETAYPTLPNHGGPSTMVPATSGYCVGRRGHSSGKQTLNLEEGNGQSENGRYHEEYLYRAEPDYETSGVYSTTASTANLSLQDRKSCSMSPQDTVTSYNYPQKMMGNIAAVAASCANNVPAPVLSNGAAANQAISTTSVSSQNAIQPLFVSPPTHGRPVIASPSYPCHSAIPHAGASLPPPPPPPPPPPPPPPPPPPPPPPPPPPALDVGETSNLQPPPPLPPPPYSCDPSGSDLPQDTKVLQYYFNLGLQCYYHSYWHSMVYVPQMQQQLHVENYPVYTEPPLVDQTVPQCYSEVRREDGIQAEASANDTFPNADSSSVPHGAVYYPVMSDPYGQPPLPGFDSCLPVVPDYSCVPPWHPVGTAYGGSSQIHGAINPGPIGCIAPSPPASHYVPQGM
# Procedure, shortened: (§1)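 The table lists average log2 ratios of fragment over vehicle, from an unpaired t-test on global-median-normalised Spectronaut label-free quantities. Proteins with ≥2 unique peptides were used. Samples were HEK293T lysate (495 µg) treated in triplicate with fragment at 200 µM or vehicle for 3 h, then with Biotin-Ahx-Ub-VS (0.5 µM final) for 1 h, with labelled DUBs NeutrAvidin-enriched and run by diaPASEF LC-MS/MS.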
# ATXN3 = ATXN3 (UniProt P54252)
# Sequence of ATXN3 (P54252 whole entry): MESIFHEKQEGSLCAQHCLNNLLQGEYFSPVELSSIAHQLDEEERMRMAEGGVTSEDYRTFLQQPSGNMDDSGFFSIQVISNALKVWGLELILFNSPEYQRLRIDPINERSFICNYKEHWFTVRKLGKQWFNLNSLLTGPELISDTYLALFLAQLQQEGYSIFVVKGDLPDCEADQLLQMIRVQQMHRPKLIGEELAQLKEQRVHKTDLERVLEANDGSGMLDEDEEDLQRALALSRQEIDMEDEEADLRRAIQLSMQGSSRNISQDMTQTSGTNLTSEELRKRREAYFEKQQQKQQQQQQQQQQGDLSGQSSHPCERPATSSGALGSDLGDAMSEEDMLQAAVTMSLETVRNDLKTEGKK
# Procedure, shortened: as §1
# BAP1 = molecular target: T2, BAP1 (UniProt Q92560)
# T2 sequence (whole entry): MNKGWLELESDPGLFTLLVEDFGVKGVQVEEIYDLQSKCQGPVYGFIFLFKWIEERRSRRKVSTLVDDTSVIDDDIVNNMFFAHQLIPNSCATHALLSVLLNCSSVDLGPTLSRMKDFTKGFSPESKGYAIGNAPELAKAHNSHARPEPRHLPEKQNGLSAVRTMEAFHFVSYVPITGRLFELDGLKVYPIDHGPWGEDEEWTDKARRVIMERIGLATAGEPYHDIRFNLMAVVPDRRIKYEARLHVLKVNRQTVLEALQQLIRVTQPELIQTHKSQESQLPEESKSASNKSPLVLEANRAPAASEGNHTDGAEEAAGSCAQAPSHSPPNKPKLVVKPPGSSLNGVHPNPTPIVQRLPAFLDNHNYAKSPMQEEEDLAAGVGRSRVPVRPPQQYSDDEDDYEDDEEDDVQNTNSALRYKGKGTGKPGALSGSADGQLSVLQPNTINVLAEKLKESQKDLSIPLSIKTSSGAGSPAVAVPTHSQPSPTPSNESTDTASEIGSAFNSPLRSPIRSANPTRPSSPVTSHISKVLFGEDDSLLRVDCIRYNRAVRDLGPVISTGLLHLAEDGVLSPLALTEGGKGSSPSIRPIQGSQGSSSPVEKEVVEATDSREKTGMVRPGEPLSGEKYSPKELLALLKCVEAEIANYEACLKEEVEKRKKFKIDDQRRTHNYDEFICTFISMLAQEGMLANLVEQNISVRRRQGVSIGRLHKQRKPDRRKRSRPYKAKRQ
# Procedure, shortened: as §1
# EIF3F = EIF3F (UniProt O00303)
# Sequence of EIF3F (O00303 whole entry): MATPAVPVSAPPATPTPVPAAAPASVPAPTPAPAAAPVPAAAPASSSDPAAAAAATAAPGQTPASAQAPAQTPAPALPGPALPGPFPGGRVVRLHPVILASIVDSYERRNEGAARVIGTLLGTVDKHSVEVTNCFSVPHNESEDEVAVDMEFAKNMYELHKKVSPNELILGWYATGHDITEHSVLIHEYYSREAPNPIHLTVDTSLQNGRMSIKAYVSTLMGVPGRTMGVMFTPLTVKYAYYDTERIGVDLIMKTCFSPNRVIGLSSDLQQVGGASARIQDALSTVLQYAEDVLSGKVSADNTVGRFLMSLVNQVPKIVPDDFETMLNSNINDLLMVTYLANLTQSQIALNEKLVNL
# Procedure, shortened: as §1
# EIF3H = EIF3H (UniProt O15372)
# Sequence of EIF3H (O15372 whole entry): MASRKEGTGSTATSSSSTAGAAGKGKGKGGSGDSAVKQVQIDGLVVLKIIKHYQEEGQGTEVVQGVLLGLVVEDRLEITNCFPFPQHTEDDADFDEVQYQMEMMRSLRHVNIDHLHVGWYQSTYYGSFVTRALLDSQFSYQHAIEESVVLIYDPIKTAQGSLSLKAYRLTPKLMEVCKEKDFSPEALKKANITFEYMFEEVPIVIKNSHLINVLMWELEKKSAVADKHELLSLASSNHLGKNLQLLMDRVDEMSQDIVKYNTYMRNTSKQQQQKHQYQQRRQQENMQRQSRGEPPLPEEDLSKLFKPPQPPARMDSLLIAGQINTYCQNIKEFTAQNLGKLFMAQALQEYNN
# Procedure, shortened: as §1
# FAM105A = molecular target: T3, FAM105A (UniProt Q9NUU6)
# T3 sequence (whole entry): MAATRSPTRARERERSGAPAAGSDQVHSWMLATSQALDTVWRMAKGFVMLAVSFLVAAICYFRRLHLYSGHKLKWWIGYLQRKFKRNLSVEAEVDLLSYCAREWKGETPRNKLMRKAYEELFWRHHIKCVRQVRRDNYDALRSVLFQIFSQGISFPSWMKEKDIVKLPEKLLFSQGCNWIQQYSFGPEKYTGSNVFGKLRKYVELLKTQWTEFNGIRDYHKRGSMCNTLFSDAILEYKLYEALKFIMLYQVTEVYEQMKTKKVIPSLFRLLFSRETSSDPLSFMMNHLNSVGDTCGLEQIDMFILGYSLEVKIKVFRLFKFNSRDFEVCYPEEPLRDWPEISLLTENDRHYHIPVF
# Procedure, shortened: as §1
# OTUB1 = OTUB1 (UniProt Q96FW1)
# Sequence of OTUB1 (Q96FW1 whole entry): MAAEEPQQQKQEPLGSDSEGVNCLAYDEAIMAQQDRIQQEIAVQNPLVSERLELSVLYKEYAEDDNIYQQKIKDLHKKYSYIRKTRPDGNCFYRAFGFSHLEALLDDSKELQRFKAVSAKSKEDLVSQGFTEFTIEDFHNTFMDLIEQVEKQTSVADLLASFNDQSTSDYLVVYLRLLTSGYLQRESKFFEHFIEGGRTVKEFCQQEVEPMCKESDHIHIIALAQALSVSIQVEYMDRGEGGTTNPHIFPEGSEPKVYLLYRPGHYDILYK
# Procedure, shortened: as §1
# OTUD4 = molecular target: T4, OTUD4 (UniProt Q01804)
# T4 sequence (whole entry): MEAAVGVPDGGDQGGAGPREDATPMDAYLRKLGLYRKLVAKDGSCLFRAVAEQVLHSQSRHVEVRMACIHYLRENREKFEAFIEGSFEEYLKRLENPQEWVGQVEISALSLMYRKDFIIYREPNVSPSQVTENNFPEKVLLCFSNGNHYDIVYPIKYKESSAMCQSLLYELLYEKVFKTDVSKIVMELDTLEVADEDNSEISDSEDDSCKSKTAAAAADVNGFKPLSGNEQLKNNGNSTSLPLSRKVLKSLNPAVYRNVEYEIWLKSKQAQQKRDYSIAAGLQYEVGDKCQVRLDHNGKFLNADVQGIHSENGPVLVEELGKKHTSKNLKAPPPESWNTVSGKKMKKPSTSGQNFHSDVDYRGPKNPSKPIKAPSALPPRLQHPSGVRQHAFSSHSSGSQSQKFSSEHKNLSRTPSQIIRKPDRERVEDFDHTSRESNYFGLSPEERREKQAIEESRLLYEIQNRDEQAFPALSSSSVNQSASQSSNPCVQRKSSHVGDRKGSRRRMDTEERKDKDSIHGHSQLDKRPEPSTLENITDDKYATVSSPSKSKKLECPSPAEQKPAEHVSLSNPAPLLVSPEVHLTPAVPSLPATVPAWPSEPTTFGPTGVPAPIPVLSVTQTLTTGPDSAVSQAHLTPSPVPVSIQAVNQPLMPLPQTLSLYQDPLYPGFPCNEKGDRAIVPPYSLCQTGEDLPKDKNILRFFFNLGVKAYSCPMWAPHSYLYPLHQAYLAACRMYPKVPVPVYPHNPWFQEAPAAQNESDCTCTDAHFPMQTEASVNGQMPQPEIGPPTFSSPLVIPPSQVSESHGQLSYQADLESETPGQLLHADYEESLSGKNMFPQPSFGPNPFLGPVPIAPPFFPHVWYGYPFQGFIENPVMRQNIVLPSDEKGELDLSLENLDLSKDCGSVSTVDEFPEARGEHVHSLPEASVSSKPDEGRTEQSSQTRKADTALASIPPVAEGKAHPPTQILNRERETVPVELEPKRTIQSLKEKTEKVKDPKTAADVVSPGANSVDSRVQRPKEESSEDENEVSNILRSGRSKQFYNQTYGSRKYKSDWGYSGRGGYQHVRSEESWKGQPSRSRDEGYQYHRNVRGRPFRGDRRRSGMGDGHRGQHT
# Procedure, shortened: as §1
# OTUD5 = molecular target: T5, OTUD5 (UniProt Q96G74)
# T5 sequence (whole entry): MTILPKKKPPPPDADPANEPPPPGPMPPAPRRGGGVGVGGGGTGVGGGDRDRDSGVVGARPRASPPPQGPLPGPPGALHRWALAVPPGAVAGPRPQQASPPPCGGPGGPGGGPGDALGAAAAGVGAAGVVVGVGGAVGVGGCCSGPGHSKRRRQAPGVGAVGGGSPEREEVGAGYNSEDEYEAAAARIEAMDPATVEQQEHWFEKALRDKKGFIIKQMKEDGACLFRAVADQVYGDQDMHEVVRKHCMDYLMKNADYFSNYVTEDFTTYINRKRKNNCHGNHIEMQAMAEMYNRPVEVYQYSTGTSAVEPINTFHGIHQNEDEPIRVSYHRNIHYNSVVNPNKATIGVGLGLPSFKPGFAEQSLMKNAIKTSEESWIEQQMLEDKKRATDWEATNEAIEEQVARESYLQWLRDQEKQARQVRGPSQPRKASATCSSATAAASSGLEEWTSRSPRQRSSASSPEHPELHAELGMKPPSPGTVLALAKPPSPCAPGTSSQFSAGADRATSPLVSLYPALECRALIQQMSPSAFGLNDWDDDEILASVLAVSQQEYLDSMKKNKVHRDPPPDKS
# Procedure, shortened: as §1
structure (smiles),measurement,setting,value
O=C(CCl)NCc1cccc(N2CCCC2=O)c1,log2 ratio of Biotin-Ahx-Ub-VS probe labelling,ALG13,-0.0431
same,log2 ratio of Biotin-Ahx-Ub-VS probe labelling,ATXN3,-0.37
same,log2 ratio of Biotin-Ahx-Ub-VS probe labelling,BAP1,-3.09 (active)
same,log2 ratio of Biotin-Ahx-Ub-VS probe labelling,EIF3F,0.179
same,log2 ratio of Biotin-Ahx-Ub-VS probe labelling,EIF3H,0.112
same,log2 ratio of Biotin-Ahx-Ub-VS probe labelling,FAM105A,-0.0389
same,log2 ratio of Biotin-Ahx-Ub-VS probe labelling,OTUB1,0.122
same,log2 ratio of Biotin-Ahx-Ub-VS probe labelling,OTUD4,-0.18
same,log2 ratio of Biotin-Ahx-Ub-VS probe labelling,OTUD5,-0.358
